Test results: PubChem BioAssay AID624169 (The Scripps Research Institute Molecular Screening Center, 2012)
Hit rate of the full screen: of about 360,000 compounds, about 2,400 (0.67%) were called active.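 The calls were made as follows: active = activation above a run cutoff, the mean activation of all tested compounds plus 3 SD (cut at about 14% in these data); inactive = the rest.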 This excerpt belongs to a sample that is enriched for actives.

Each compound was assayed against 5-hydroxytryptamine receptor 2A (Mus musculus) (UniProt P35363) (assay: mouse Htr2a agonists via beta-arrestin recruitment, primary screen, cell-based, luminescence (AID 624169;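 also: 0% = plate median of compound wells and 100% = 30 µM serotonin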)). Conditions: CHO-K1 mHTR2A beta-arrestin complementation, at 7.6 µM, stronger effect = higher value, percent of 30 µM serotonin response.
Chain of 5-hydroxytryptamine receptor 2A (Mus musculus) (P35363 whole entry, looked up): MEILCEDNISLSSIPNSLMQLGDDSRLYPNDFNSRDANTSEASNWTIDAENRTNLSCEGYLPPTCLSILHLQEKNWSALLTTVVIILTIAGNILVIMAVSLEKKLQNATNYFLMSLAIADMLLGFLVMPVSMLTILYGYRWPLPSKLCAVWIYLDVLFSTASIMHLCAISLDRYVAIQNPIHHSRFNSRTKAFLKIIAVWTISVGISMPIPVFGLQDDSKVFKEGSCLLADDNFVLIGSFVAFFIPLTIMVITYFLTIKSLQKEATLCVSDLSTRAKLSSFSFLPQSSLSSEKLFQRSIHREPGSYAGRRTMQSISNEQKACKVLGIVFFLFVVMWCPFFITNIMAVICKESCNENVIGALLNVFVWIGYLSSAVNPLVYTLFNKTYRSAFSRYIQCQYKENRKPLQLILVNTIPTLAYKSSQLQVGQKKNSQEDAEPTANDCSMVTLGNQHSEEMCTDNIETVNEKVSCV

Row | Compound | activation
1 | COC(=O)CSc1nnc(-c2cccnc2)o1 | 1.04% (inactive)
2 | O=C(NCCCN1CCN(c2ccccc2F)CC1)C1CCC(=O)N1C1CCCCC1 (centres undefined) | 16.5% (active)
3 | COc1ccccc1CN1CCN(Cc2cc(OC)c(OC)cc2OC)CC1 | 25.8% (active)
4 | CCN(CCn1cccn1)Cc1nc(-c2ccc(C(=O)OC)cc2)no1 | 2.48% (inactive)
5 | CCCOc1ccc(Cl)cc1Nc1nc(NCCO)nc(N2CCCC2)n1 | 0.98% (inactive)
6 | C/C(=N\NC(=O)COc1c(C)cccc1C)c1cccs1 | 14.4% (active)
7 | Cc1noc(C)c1S(=O)(=O)N(CC(=O)Nc1ccc2c(c1)OCCO2)c1ccc(C(C)C)cc1 | 18.8% (active)
8 | O=C(CSc1nncs1)NC1CCCc2ccccc21 (centres undefined) | -0.06% (inactive)
9 | COc1ccc(CNC(=O)c2ccc(NS(=O)(=O)c3ccc4[nH]c(=O)[nH]c4c3)cc2)cc1OC | 16.1% (active)
10 | Cc1c(Br)c([N+](=O)[O-])nn1CC(=O)Nc1sc2c(c1C(=O)OC(C)C)CCC(C)C2 (centres undefined) | 2.43% (inactive)
11 | CCCCN(CC)C(=O)c1ccc2c(c1)OCO2 | 1.68% (inactive)
12 | Cc1ccccc1-n1nc(SCC(=O)O)sc1=S | -1.31% (inactive)
13 | COC(=O)C[C@H]1C[C@@H]2c3cc(NC(=O)Nc4ccccc4)ccc3O[C@@H]2[C@@H](CO)O1 | 2.06% (inactive)
14 | COc1ccc(C)cc1NC(=O)CSc1nc(SC)ns1 | -0.61% (inactive)
15 | Cc1cc(C(=O)OC(C)C(=O)NC2CCCCC2C)c(C)o1 (centres undefined) | 5.88% (inactive)
16 | CCOC(=O)/C=C/c1ccc(C(F)(F)F)cc1S(=O)(=O)NC(C)(C)C | -0.74% (inactive)
17 | O=C(Nc1nnc([C@H]2C[C@H](O)[C@@H](CO)O2)s1)c1cccc(Cl)c1 | 5.77% (inactive)
18 | CCOC(=O)C1CCN(C(=O)C2CCCN(S(=O)(=O)c3ccc(OC)c(Cl)c3)C2)CC1 (centres undefined) | -2.55% (inactive)
19 | COc1ccc(/C=N/NC(=O)C(C)N(c2ccc(OC)cc2)S(C)(=O)=O)cc1 (centres undefined) | -1.2% (inactive)
20 | C[C@H](O)[C@@H]1C(=O)N2CCc3ccc(N4CCOCC4)cc3[C@@H]2C[C@@H]1N(C)C(=O)C(C)(C)C | 9.06% (inactive)
21 | O=C(NC(c1ccc(Cl)cc1)c1cnccn1)C1CCN(Cc2ccc(Cl)cc2)CC1 (centres undefined) | -6.28% (inactive)
22 | C=C1c2c(Cl)ccc(O)c2C(O)=C2C(=O)[C@]3(O)C(O)=C(C(N)=O)C(=O)[C@@H](N(C)C)[C@@H]3[C@@H](O)C12 (some centres undefined) | -1.23% (inactive)
23 | CC1(Cc2ccccc2C#N)C(=O)Nc2ccc(-c3ccc4[nH]ccc4c3)cc21 (centres undefined) | -1.29% (inactive)

Row | Compound | activation
24 | COc1ccc(N2CC(C(=O)NCCN3C(=O)S/C(=C\c4cccnc4)C3=O)CC2=O)c(OC)c1 (centres undefined) | 18.4% (active)
25 | COc1ccc(NS(=O)(=O)c2cc(NC(=O)CC(=O)c3ccc([N+](=O)[O-])cc3)ccc2C)cc1 | -2.57% (inactive)
26 | COC(=O)[C@]12CCCCC=C1N(Cc1ccc3c(c1)OCO3)C(=O)[C@H](CC(=O)N1CCOCC1)C2 | 2.87% (inactive)
27 | CN(C)C(=O)c1nc2ccc(Cl)cn2c1CN1CCN(c2ncccn2)CC1 | 1.37% (inactive)
28 | COc1cccc(OC)c1C(=O)N1CCN(Cc2ccccc2F)CC1 | 2% (inactive)
29 | Cc1nc2ccccc2nc1CC(O)(c1ccccc1)c1ccccc1 | 1.95% (inactive)
30 | C=C(C)C(=O)Nc1cccc(C2=NOC3(C2)C[C@H](C(N)=O)N(C(=O)C(c2ccccc2)c2ccccc2)C3)c1 (some centres undefined) | 5.68% (inactive)
31 | Cc1onc(-c2ccccc2)c1-c1nnc(COC(=O)c2ccc(N(C)C)cc2)o1 | -6.2% (inactive)
32 | COC(=O)c1ccccc1NC(=O)C1CCN(S(=O)(=O)c2cc(OC)ccc2OC)CC1 | -1.33% (inactive)
33 | COc1cccc(NC(=O)CSc2nnc(-c3cccnc3)o2)c1 | 14.9% (active)
34 | O=C1C=C(c2cccc(Cl)c2)C[C@@H](c2ccc(F)cc2)C1 | -0.66% (inactive)
35 | COc1ccccc1-c1nn(Cc2ccccc2)cc1C(=O)N1CCN(c2ncccn2)CC1 | 11.3% (inactive)
36 | CC(C)(C)C(=O)OCc1nc(-c2ccc(O)c(O)c2)cs1 | 14.9% (active)
37 | CSc1ncnc2c1ncn2CCCNCC(C)c1ccccc1 (centres undefined) | -3.42% (inactive)
38 | CCn1c(SCC(=O)NCC2CCCO2)nc2ccccc21 (centres undefined) | 2.38% (inactive)
39 | COC(=O)c1ccccc1N=Nc1c(C)[nH][nH]c1=O | -4.12% (inactive)
40 | C[C@@H]1C(c2ccc(F)cc2)=NN(c2ccc(Br)cc2)[C@H]1C(=O)N1CCOC1=O | -5.98% (inactive)
41 | N#Cc1c(NC(=O)C2CCCO2)sc2c1CCCCC2 (centres undefined) | 0.23% (inactive)
42 | C[C@@H]1ON(C)[C@H]2C[C@H]3c4cc(N5CCN(C)CC5)ccc4CCN3C(=O)[C@@H]12 | 29.5% (active)
43 | Cc1ccc(C)c(NC(=O)C(c2ccccc2)N2CCN(CC(=O)NC3CC3)CC2)c1 (centres undefined) | 1.96% (inactive)
44 | O=C(c1ccc(NS(=O)(=O)c2ccc3[nH]c(=O)[nH]c3c2)cc1)N1CCCCC1 | 2.95% (inactive)
45 | CCOCCCNC(=O)Cc1cc(=O)[nH]c(=O)[nH]1 | 20.9% (active)
46 | O=C(OCC(=O)N1CCOCC1)c1ccc2ccccc2c1 | 14.5% (active)

Row | Compound | activation
47 | Cc1cc(OCCCC(=O)NCCN2C(=O)S/C(=C\c3cccnc3)C2=O)ccc1Cl | 8.37% (inactive)
48 | COc1ccc2c(c1)C(=C(C#N)C#N)C(=O)N2CCc1ccccc1 | -0.11% (inactive)
49 | Cc1cc(NC(=O)/C=C/C(=O)N(CC(=O)NC2CCCC2)c2ccc(F)cc2)no1 | 5.36% (inactive)
50 | COc1ccccc1CNC(=O)[C@@H]1CCCN1C(=O)[C@@H]1Cc2ccccc2CN1C(=O)OC(C)(C)C | -8.22% (inactive)
51 | Cc1[nH]c2ccccc2c1CCN(Cc1cccs1)C(=S)NC(C)(C)C | 24.1% (active)
52 | CCOC(=O)Cc1cc(=O)[nH]c(=O)[nH]1 | -0.86% (inactive)
53 | COC(=O)Cn1nc(-c2ccccc2)c2cc(Cl)ccc21 | 18.3% (active)
54 | O=C(c1ccco1)N1CCN(Cc2cccc(C(F)(F)F)c2)CC1 | 11.3% (inactive)
55 | C=C1C(=O)OC2C1CCC(C)=CCCC1(C)OC21 (centres undefined) | 17.6% (active)
56 | Cc1cc(C)cc(C(=O)N(CCc2ccccc2)C2=CC3CCC(C2)N3C)c1 (centres undefined) | -10.4% (inactive)
57 | COCCCN1C(=O)c2ccc(C(=O)OCC(=O)NCc3ccccc3OC)cc2C1=O | -1.38% (inactive)
58 | COc1ccccc1/C=C/C(=O)NC(=S)N1CCOCC1 | -0.42% (inactive)
59 | O=C(Nc1ccccc1C(=O)O)c1ccc(N2C(=O)C3CC=CCC3C2=O)cc1 (centres undefined) | -7.43% (inactive)
60 | CCCCN1C[C@H](c2ccc(Br)cc2)[C@@H](CC(=O)Nc2ccc(Br)cc2)C1=O | 5.11% (inactive)
61 | COc1ccc(N2CCN(S(=O)(=O)c3cc4c5c(c3)C(C)C(=O)N5CCC4)CC2)cc1 (centres undefined) | 4.42% (inactive)
62 | O=S1(=O)CC(N2CCN(Cc3ccccc3F)CC2)CN1Cc1cn(Cc2ccccc2)nn1 (centres undefined) | 0.73% (inactive)
63 | COc1ccc(C(=O)C[n+]2ccc(C)cc2)cc1 | -0.16% (inactive)
64 | COc1ccc(C(=O)OCC(=O)NC(=O)CCSc2ccccc2)cc1 | 1.32% (inactive)
65 | O=C(c1ccco1)N(Cc1nc2ccccc2c(=O)[nH]1)C1CCCC1 | 3.03% (inactive)
66 | O=C(O)C1C2C=CC(O2)C1C(=O)NCCc1cccc(Cl)c1 (centres undefined) | 21.1% (active)
67 | CC(C)Cc1oc(C(=O)O)cc1CN | -1.78% (inactive)
68 | O=C(OCc1cn([C@H]2C[C@H](c3ccccc3)N(C(=O)c3cccs3)C[C@@H]2O)nn1)c1ccccc1 | 0.06% (inactive)
69 | CCCCn1c(N)c(N(CC(C)C)C(=O)CN(C)S(=O)(=O)c2ccc(F)cc2)c(=O)[nH]c1=O | 2.45% (inactive)

Row | Compound | activation
70 | C=CCNC(=O)CC12CC3CC(C1)CC(CC(=O)NCC=C)(C3)C2 | -3.65% (inactive)
71 | CN1C(=O)c2ccc(NC(=O)c3c(F)c(F)c(F)c(F)c3F)cc2C1=O | 5.38% (inactive)
72 | COc1ccc(C)cc1N(C(=O)Cn1nnc(-c2ccc(C)o2)n1)C(C(=O)NC1CCCC1)c1ccncc1 (centres undefined) | -2.27% (inactive)
73 | CCOCCOC(=O)C1=C(C)N(C)C(=O)NC1c1ccccc1F (centres undefined) | 1.37% (inactive)
74 | CCCCn1c(N)c(N(CCOC)C(=O)c2sc3ccccc3c2Cl)c(=O)[nH]c1=O | -2.4% (inactive)
75 | COc1ccc(C2/C(=C(/O)c3ccccc3)C(=O)C(=O)N2c2ncccn2)cc1OC (centres undefined) | -1.25% (inactive)
76 | O=C(Nc1ccc2sc3ccccc3c(=O)c2c1)c1ccccc1Cl | -3.04% (inactive)
77 | COc1cc(NC(=O)C2CCN(c3cnccn3)CC2)cc(OC)c1 | -2.92% (inactive)
78 | CCOC(=O)N1CCN(C(=O)CN(C2CCCCC2)S(C)(=O)=O)CC1 | 7.43% (inactive)
79 | Cc1oc2cc([N+](=O)[O-])c(O)c([N+](=O)[O-])c2c1C(=O)c1ccc(Br)cc1 | -3.12% (inactive)
80 | Cc1ccccc1C(=O)N1CCC(C(=O)Oc2ccc(C#N)cc2)CC1 | -3.91% (inactive)
81 | COC(=O)c1ccc2nc(-c3ccccc3)c(Cc3ccc(OC)cc3C)n2c1 | -0.62% (inactive)
82 | COc1ccc(-c2cc(C(=O)N3CCN(Cc4ccc5c(c4)OCO5)CC3)on2)cc1OC | -7.64% (inactive)
83 | O=C(CNC(=O)c1cc(=O)[nH]c2ccccc12)Nc1ccc(F)c(F)c1 | -0.64% (inactive)
84 | Cc1cc(C)n(S(=O)(=O)c2cccc([N+](=O)[O-])c2)n1 | 18.4% (active)
85 | OCC1(Cc2ccccc2)CCN(Cc2cc3ccccc3o2)CC1 | 19.6% (active)
86 | O=C(O)C1CC=CCC1C(=O)NCCc1ccccc1 (centres undefined) | 7.31% (inactive)
87 | O=C(COC(=O)/C=C/c1cccc(Cl)c1)NCCc1ccccc1 | -2.95% (inactive)
88 | COc1ccccc1N1CC(C(=O)NCCN2C(=O)S/C(=C\c3cccnc3)C2=O)CC1=O (centres undefined) | -0.83% (inactive)
89 | COC(=O)[C@]12CCCCC=C1N(Cc1ccc3c(c1)OCO3)C(=O)[C@H](CC(=O)NCc1cccs1)C2 | 7.05% (inactive)
